This is an account of results in PubChem BioAssay.

The source made the active and inactive calls. The rule behind the calls is not given here.

As a reminder, the inhibition is the relative decrease from the control value, in per cent.

Pantothenate synthetase (Mycobacterium tuberculosis (strain ATCC 25618 / H37Rv)), sequence (P9WIL5 whole entry, looked up): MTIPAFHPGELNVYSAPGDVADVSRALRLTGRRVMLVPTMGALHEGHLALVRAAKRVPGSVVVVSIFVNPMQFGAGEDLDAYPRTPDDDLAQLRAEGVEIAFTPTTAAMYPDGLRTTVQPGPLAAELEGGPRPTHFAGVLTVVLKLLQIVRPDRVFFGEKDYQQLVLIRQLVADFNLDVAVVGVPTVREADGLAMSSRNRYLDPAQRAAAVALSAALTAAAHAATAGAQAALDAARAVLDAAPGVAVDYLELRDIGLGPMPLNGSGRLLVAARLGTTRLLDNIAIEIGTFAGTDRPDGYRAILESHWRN

This test has as its target Pantothenate synthetase (Mycobacterium tuberculosis (strain ATCC 25618 / H37Rv)) (UniProt P9WIL5). Briefly: Recombinant Mtb pantothenate synthetase (PanC) inhibitors, coupled enzyme, confirmatory (AID 375).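 Note: 0% = full reaction with vehicle and 100% = no enzyme background.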 The conditions noted are these: coupled enzyme assay; at 10 µM, hits give high values.
On to `N#CCOc1nc(N2CCOCC2)nc(N2CCOCC2)n1`, for which the inhibition was 0% (inactive).
Take `CC(C)N(Cc1nc(-c2ccc(Cl)cc2)no1)C(=O)CN(C)S(=O)(=O)c1ccc(Cl)cc1`: the inhibition was 0% (inactive).
On to `C(/CCc1ccccc1)=N\n1cnnc1`, for which the inhibition was 8% (inactive).
For the compound `CC(=O)Nc1ccc(S(=O)(=O)Nc2nc3n(n2)C(c2ccccc2)CC(=O)N3)cc1` (stereo not given), the inhibition was 0% (inactive).
As to `O=C(Nc1cccc(OCC(=O)N2CCOCC2)c1)C1CCCCC1`, the inhibition is 0% (inactive).
Turning to `COc1cccc(OC)c1OCCCSc1nc(C)cc(=O)[nH]1`, the inhibition is 0% (inactive).
Next, `O=C(CCCN1CCC(O)(c2ccc(Cl)cc2)CC1)c1ccc(F)cc1`: 0% (inactive); `COc1ccccc1CC(=O)NCc1ccc2c(c1)OCO2`: 0% (inactive).
Regarding `O=C(Cn1cc2c(n1)CCCCC2)N1CCc2ccccc21`, the inhibition is 0% (inactive).
Take `Cc1nc2sc(C(c3cccc(F)c3)N3CCCCC3)c(O)n2n1` (stereo not given): the inhibition is 0% (inactive).
Regarding `CCOc1ccc(OCC)c(NC(=O)C2CCN(S(=O)(=O)c3cnc[nH]3)CC2)c1`, the inhibition is 4% (inactive).
Regarding `Nc1cc(N)nc(SCc2ccccc2)n1`, the inhibition was 0% (inactive).
In the case of `O=C(NCc1ccco1)c1cnn2c(C(F)(F)F)cc(-c3ccco3)nc12`, the inhibition is 4% (inactive).
The value for `CC(=O)Nc1ccc(OCC(O)Cn2nc(C)nc2C)cc1` (stereo not given) was 4% (inactive); that for `O=C(NC1=NCCS1)c1nc(-c2ccccc2)n(-c2ccccc2)n1` was 3% (inactive); that for `COc1ccc(C2/C(=C(/O)c3cnn(-c4ccccc4)c3C)C(=O)C(=O)N2CCN(C)C)cc1OC` (stereo not given) was 3% (inactive).
With `CCCn1c(SCC(=O)Nc2ccccc2C(=O)OCC)nc2c1c(=O)n(C)c(=O)n2C`, the inhibition was 0% (inactive).
Take `CCc1nnc(NC(=O)CSc2nnc(Cc3ccccc3)n2-c2ccc(OC)cc2)s1`: the inhibition was 7% (inactive).
Next, `O=C(c1ccccc1)c1ccc(N2CCNCC2)cc1`: 3% (inactive).
The value for `CCOc1cc2[nH]c(=S)n(CC3CCCO3)c(=O)c2cc1OCC` (stereo not given) was 9% (inactive).
For `Cc1ccc(C)c(N(CC(=O)NCc2ccco2)C(=O)CCC(=O)Nc2ccccn2)c1`, the inhibition is 0% (inactive).
As to `C#CC1(O)CC(C)N(C)C(C)C1` (stereo not given), the inhibition was 6% (inactive).
For the compound `Cc1cccc2c(=O)oc(-c3ccc4c(c3)C(=O)N(CC3CCCO3)C4=O)nc12` (stereo not given), the inhibition was 0% (inactive).
As to `C=CCN(CC=C)C(=O)c1ccncc1`, the inhibition is 0% (inactive).
In the case of `O=C(C1CCCN(S(=O)(=O)c2cnc[nH]2)C1)N1CCN(c2ccc(Cl)cc2)CC1` (stereo not given), the inhibition is 0% (inactive).
Regarding `COc1ccc(S(=O)(=O)Nc2ccc(F)c(Cl)c2)cc1OC`, the inhibition was 0% (inactive).
In the case of `Cc1ccc(-c2cc(C(=O)N3CCCC3)no2)cc1`, the inhibition was 0% (inactive).
As for `COCCn1c(SCC(=O)Nc2ccc3c(c2)OCCO3)nc2c(c1=O)SC(C)C2` (stereo not given), the inhibition is 3% (inactive).
Take `CCc1ccccc1-n1c(SCC(=O)N2CCCC2)nnc1-c1ccccn1`: the inhibition was 0% (inactive).
In the case of `CCOc1ccccc1CNC(=O)CCN1C(=O)COc2ccccc21`, the inhibition was 0% (inactive).
Regarding `O=C(C1CCN(C2CC(=O)N(c3ccc(F)cc3)C2=O)CC1)N1CCOCC1` (stereo not given), the inhibition is 0% (inactive).
Consider `COc1cccc(C2CC(c3ccc(C)cc3)Nc3nc(N)nn32)c1` (stereo not given), for which the inhibition is 0% (inactive).
Take `O=C(c1ccc(F)cc1)C1CCN(CCn2c(=O)[nH]c3ccccc3c2=O)CC1`: the inhibition is 0% (inactive).
Next, `C/C(=N\O)C(=O)C(CN1CCCCC1)CN1CCCCC1`: 0% (inactive); `CCn1c(CSc2nc(C)cc(C)n2)nnc1SCC(=O)Nc1ccccc1`: 5% (inactive).
As for `CCOCCn1c(CN2CCC(Cc3ccccc3)CC2)nc2c1c(=O)n(C)c(=O)n2C`, the inhibition is 0% (inactive).
The value for `Cc1cc(S(=O)(=O)NC2CCCCC2)ccc1OCC(=O)NCc1ccccn1` was 0% (inactive); that for `CC(=NCC1CCNCC1)C1=C(O)CC(C)(C)CC1=O` was 0% (inactive); that for `COc1cccc(CNC(=O)C2CCN(S(=O)(=O)c3ccc(F)cc3)CC2)c1` was 8% (inactive).
For `COc1cccc(CNC(=O)C2CCN(c3cnccn3)CC2)c1`, the inhibition is 0% (inactive).
